# TDP1 block – TDP1 (human) enzyme inhibition; 350,000 compounds, 0.28% hits; Q9NUW8; recombinant TDP1, AlphaScreen DNA substrate cleavage; Potency, µM (top dose mostly 130 µM), inactives show at the top dose activity change, negative = inhibition, hits mostly inhibitors; note: potency is the fitted concentration of half-maximal effect; nearly all actives have a fitted effect of over 40% in size
# Target sequence (Q9NUW8 whole entry, looked up): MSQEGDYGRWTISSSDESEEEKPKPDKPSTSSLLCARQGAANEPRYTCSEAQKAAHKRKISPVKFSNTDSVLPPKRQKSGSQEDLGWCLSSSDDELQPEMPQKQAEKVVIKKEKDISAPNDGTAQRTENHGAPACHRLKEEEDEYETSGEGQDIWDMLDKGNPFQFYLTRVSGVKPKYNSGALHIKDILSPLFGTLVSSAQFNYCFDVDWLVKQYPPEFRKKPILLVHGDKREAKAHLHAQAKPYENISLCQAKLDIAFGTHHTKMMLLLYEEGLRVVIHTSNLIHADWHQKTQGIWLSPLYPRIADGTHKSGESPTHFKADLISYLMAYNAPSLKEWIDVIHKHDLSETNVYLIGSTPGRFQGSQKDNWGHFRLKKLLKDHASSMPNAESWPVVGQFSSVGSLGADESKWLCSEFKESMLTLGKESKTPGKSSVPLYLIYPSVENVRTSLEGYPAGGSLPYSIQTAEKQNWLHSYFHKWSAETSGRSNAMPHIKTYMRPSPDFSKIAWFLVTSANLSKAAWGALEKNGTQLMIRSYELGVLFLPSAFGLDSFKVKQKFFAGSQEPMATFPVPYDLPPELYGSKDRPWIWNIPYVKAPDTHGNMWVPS
#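 Signal: AlphaScreen proximity between streptavidin donor and anti-FITC acceptor beads on intact substrate. Reaction: Tdp1 1 nM, substrate 15 nM final, 5 min RT after 15 min compound preincubation.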
# IL-1B inflam inh – inflammasome signaling inhibition, IL-1 beta readout; THP-1 LPS/ATP IL-1B secretion, AlphaLISA, 16 h; stronger effect = lower value; activity change, % at 57.5 µM; 360,000 compounds, 4.7% hits; AID 743279; in the data active = activity change below about -50%; inconclusive = mostly about -30% to -49%
#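 Secreted IL-1B measured by AlphaLISA bead assay after 16 h compound exposure of THP-1 cells; compounds (final up to 57.5 uM) added 1 h before LPS (250 ng/mL) and ATP (1.25 mM) stimulation; lower signal means less secretion.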
# DT40 TDP1 no CPT – qHTS for Inhibitors of human tyrosyl-DNA phosphodiesterase 1 (TDP1): qHTS in cells in absence of CPT. Potency, µM (top dose mostly 46.2 µM), for the others: at the highest dose activity change, negative = growth inhibition, most hits filed as inhibitors. 420,000 compounds, 15% hits. AID 686978, 2013. DT40 Tdp1-/- hTDP1 cells, no CPT, ATP luminescence, 48 h; note: potency is the fitted concentration of half-maximal effect; nearly all actives have a fitted effect of over 55% in size
#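 Chicken DT40 Tdp1-/- cells complemented with human TDP1, screened without camptothecin (DMSO vehicle only), 400 cells/well. Compounds pin-transferred, cells incubated at 37 °C for at least 48 hr. Growth read as ATP-dependent luminescence (CellTiter-Glo, 30 min at RT).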
# Giardia kill – Giardia lamblia killing; Giardia lamblia trophozoite viability; activity change, % at 7.66 µM, hits read low; 340,000 compounds, 0.15% hits; in the data active = activity change below about -80%; inconclusive = between about -30% and that limit;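 note: parasites exposed to compound for two days anaerobically before the ATP read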
#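 Anaerobic 48 hrs incubation at 37 deg C of 100 trophozoites/well with test compounds; ATPLite 1-Step luminescence, 15-30 min RT, reports cellular ATP as viability.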
# ELG1 DNA repair – inhibitors of ELG1-dependent DNA repair in HEK293T cells; HEK293T ELG1-luciferase reporter, luminescence, 16 h; DNA damage induced by 5-fluorouridine; Potency, µM (highest dose often 46.1 µM), for the others: at the top dose activity change, negative = inhibition, hits mostly inhibitors; 330,000 compounds, 2.3% hits; note: potency is the fitted concentration of half-maximal effect; nearly all actives have a fitted effect of over 55% in size
#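 Quantitative HTS, concentration-response format. 2,000 cells/well co-treated with 5-fluorouridine and compound, 16 hr in 5% CO2 at 37 °C; ONE-Glo luminescence read after 30 min.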
# DT40 TDP1 CPT – DT40-hTDP1 cell growth loss with CPT | 420,000 compounds, 12% hits | AID 686979 | Potency, µM (highest dose often 46.2 µM), for inactives: at the highest dose activity change, negative = growth inhibition, most hits filed as inhibitors | chicken DT40 Tdp1-/-;hTDP1 cells + 20 nM CPT, ATP luminescence, 48 h; note: potency is the fitted concentration of half-maximal effect; nearly all actives have a fitted effect of over 55% in size
#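 Cell growth measured by CellTiter-Glo luminescence after a minimum 48 h, 37 C compound exposure with 20 nM CPT in Tdp1-knockout DT40 cells stably expressing hTDP1, seeded 400/well; qHTS titration format.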
# * marks the source's active call; other numbers are inactive results; ? = inconclusive; . = no result given; [ ] = another dose, or the depositor's remark. Most compounds without a hit are left out; they make up all but 19% or so of the library. Unless noted, calls come from the whole dose curve; as a rule, active = well fitted curve in the direction sought with a large enough effect; inconclusive = small, poorly fitted or top-dose-only effect, or another doubt; inactive = no such curve, though single readings can be large; an effect the other way counts as inactive or inconclusive. % is set by controls: 0 for no effect and ±100 for the full control effect.
SMILES,TDP1 block,IL-1B inflam inh,DT40 TDP1 no CPT,Giardia kill,ELG1 DNA repair,DT40 TDP1 CPT
CC(=O)c1cc(CN2CCN(Cc3ccccc3)C(CCO)C2)cs1 (stereo not given),.,-13,12%,0,-5%,1%
CCOC(=O)c1c(CN2CCC(C)CC2)n(C)c2cc(Br)c(OC)cc12,.,-13,16µM*,-2,-17%,?
Cc1cc(C)c(S(=O)(=O)c2ccccc2C)c(OCC(C)(C)C)n1,1%,-24,9.2µM*,-4,21%,10µM*
CCOC(=O)c1cnc2c(OC)cccc2c1N1CC(C)CC(C)C1 (stereo not given),.,45,7.3µM*,-5,?,12µM*
Cc1c(NC(=O)COC(=O)c2cc3c4ccccc4n(C)c3s2)c(=O)n(-c2ccccc2)n1C,8%,-55*,-30%,31,?,-14%
Cc1nn(-c2ccccc2)c(OC(=O)c2ccccc2Br)c1S(=O)(=O)c1ccccc1,2%,.,-20%,.,.,-11%
CC(C)(C)CN1CCC(Oc2cccc(C(=O)NCCCOc3cccnc3)c2)CC1,0%,16,?,-10,15%,?
CN(C)c1ccc(N=Nc2ccc(C(=O)O)cc2)cc1,.,31,2%,?,?,0%
COc1cc(-c2nc(Cn3nnc(C(=O)Nc4ccccc4)c3C)c(C)o2)cc(OC)c1OC,5%,.,26µM*,.,.,?
Cc1[nH]c(=O)[nH]c(=O)c1/C=N/NC(=O)CCCCCNC(=O)OC(C)(C)C,3%,13,-20%,4,1%,-29%
O=C(CCNS(=O)(=O)c1ccccc1)NCCCSc1ccccc1,4%,13,18µM*,28,11%,7.3µM*
CCc1ccc(NC(=O)C2CCN(S(=O)(=O)c3c(C)noc3/C=C/c3cccs3)CC2)cc1,-5%,.,18µM*,.,.,?
O=C1Nc2cc(Cl)ccc2C1(N1CCNCC1)C(F)(F)F (stereo not given),7%,16,?,-25,0%,?
COc1ccc(-c2csc3nc(-c4ccccc4OC)oc(=O)c23)cc1,0%,.,23µM*,5,-7%,21µM*
COc1ccc2c(c1)C1OCCC1C(c1ccco1)N2 (stereo not given),.,?,?,?,.,23µM*
Cc1cc(C)cc(NC(=O)c2nnn(Cc3cc(C)ccc3C)c2N)c1,3%,0,?,23,6%,21µM*
COc1ccccc1-c1ccc(SCc2ccc(F)cc2)nn1,-5%,?,-2%,-9,-7%,-18%
CCOC(=O)C1=C[C@@H](C(C)(C)C)N(S(=O)(=O)c2ccc(OC)cc2)[C@H]1c1ccccc1,.,-22,?,.,.,18µM*
CC(=O)N1CCSc2ccc(S(=O)(=O)NCCc3ccc(Cl)cc3)cc21,-1%,9,?,10,?,16µM*
CCOC(=O)c1ccc(N2C(=O)C3C(C2=O)C(C(=O)c2ccc(Cl)cc2)N2CCCC32)cc1 (stereo not given),12%,-66*,21µM*,6,0%,15µM*
COc1ccc(-n2c(SCC(=O)NCC3CCCO3)nc3c([nH]c4ccccc43)c2=O)cc1 (stereo not given),-9%,18,-7%,-15,?,6%
Cc1ccc(NC(=O)COc2ccc(Br)cc2C)cc1,1%,?,-18%,-5,?,1%
COCC(C)NC(=O)c1cc(OC)cc(OC)c1 (stereo not given),1%,-15,-29%,3,10%,-13%
COc1ccccc1C1=CC(=O)C[C@H](c2ccc(Cl)cc2)C1,-7%,-54*,?,3,?,15µM*
